Hits are enriched below; roughly 5.4% of the tested compounds scored in any of these assays.
VACV mCherry inh = inhibitors of vaccinia virus infection (mCherry reporter signal); Potency, µM (highest dose often 36.5 µM), for inactives: top-dose activity change, negative = inhibition, usual class: inhibitors; Vaccinia virus mCherry reporter infection, fluorescence; 310,000 tested, 0.63% active; calls by dose curve; tested in A549 cells; further: nearly all actives have a fitted effect of over 35% in size
Marburg entry inh = Marburg virus entry inhibition; Marburg virus pseudotyped entry inhibition, cell reporter; Potency, µM (doses to about 37.8 µM), inactives show top-dose activity change, negative = inhibition, most hits filed as inhibitors; 300,000 tested, 1.8% active; calls by dose curve; tested in HEK293 cells
Vaccinia Venus = vaccinia inhibition (Venus reporter); Vaccinia virus Venus reporter expression, fluorescence; Potency, µM (doses to about 36.5 µM), inactives show at the top dose activity change, negative = inhibition, usual class: inhibitors; 330,000 tested, 0.46% active; AID 720580; calls by dose curve; tested in A549 cells; further: nearly all actives have a fitted effect of over 30% in size
LASV entry inh = inhibitors of Lassa virus binding or cell entry. Lassa virus pseudotype entry inhibition, cell reporter. Potency, µM (titrated, usually from 37.9 µM), for inactives: at the top dose activity change, negative = inhibition, actives largely listed as inhibitors. 300,000 tested, 1.2% active; calls by dose curve; tested in HEK293 cells; further: nearly all actives have a fitted effect of over 50% in size
FMDV antiviral = antivirals against foot and mouth disease virus | FMDV antiviral cell-based qHTS | Potency, µM (top dose mostly 57.9 µM), for inactives: at the highest dose activity change, negative = inhibition, most hits filed as inhibitors | 410,000 tested, 1.2% active; calls by dose curve; tested in HEK293T cells; further: read-out not given here; nearly all actives have a fitted effect of over 45% in size
Sm TGR block = S. mansoni TGR enzyme inhibition. Q962Y6. purified TGR, DTNB reduction, TNB absorbance 405 nm. Potency, µM (highest dose often 114 µM), without a hit: top-dose activity change, negative = inhibition, most hits filed as inhibitors. 360,000 tested, 3% active. AID 485364; active means well fitted inhibition curve with a large enough effect; inconclusive means small, poorly fitted or top-dose-only effect; inactive means no such curve, though single readings can be large or run the other way; further: nearly all actives have a fitted effect of over 60% in size
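TGR 20 nM + NADPH 100 uM (dispensed conc.), cpd preinc 15 min RT; start with NADPH (500 uM addition) then DTNB (15 mM addition). Kinetic TNB absorbance, 405 nm filter. Four-parameter Hill fit across titration.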
* = called active by the depositor; [ ] = another dose, or the depositor's remark. On the % scale 0 is the no-effect control and ±100 the full control effect; potency means the concentration at half of the fitted maximal effect.

Results for O=C(O)c1ccc(N=Nc2c(O)[nH]c3ccccc23)cc1 ?
VACV mCherry inh: inactive; Marburg entry inh: 1.8µM*; Vaccinia Venus: 23%; LASV entry inh: 5µM*; FMDV antiviral: inconclusive; Sm TGR block: -11%

How did CN1CCN(c2ccc(Cl)cc2NC(=O)/C=C/c2cccc(F)c2)CC1 do in these assays?
VACV mCherry inh: inconclusive; Marburg entry inh: 5µM*; Vaccinia Venus: -25%; LASV entry inh: -15%[46.1 µM]; FMDV antiviral: 0%; Sm TGR block: 1%

Results for CCOC(=O)C1=CCN(S(=O)(=O)c2ccc(F)cc2)C1c1ccc(Cl)c(Cl)c1 (configuration not stated) ?
VACV mCherry inh: 7.9µM*; Vaccinia Venus: 13µM*; FMDV antiviral: -25%

Results for O=C(NCc1ccco1)c1c(F)c(F)c(F)c(C(=O)NCc2ccco2)c1F ?
VACV mCherry inh: 10%; Marburg entry inh: -3%[46.1 µM]; Vaccinia Venus: -5%; LASV entry inh: -20%; FMDV antiviral: -26%; Sm TGR block: 45µM*

What do the screens show for `COc1cccc(/C=N/Nc2ncnc3c2ncn3Cc2ccccc2)c1O`?
VACV mCherry inh: 3.2µM*; Marburg entry inh: inconclusive; Vaccinia Venus: inconclusive; LASV entry inh: 7.3µM*; FMDV antiviral: -21%; Sm TGR block: 0%

How did CCc1ccc(CN(Cc2cn[nH]c2-c2ccc(OC)cc2)C(=O)Nc2cc(Cl)ccc2OC)cc1 do in these assays?
VACV mCherry inh: -17%; Marburg entry inh: -23%[46.1 µM]; Vaccinia Venus: -16%; LASV entry inh: 0%[46.1 µM]; FMDV antiviral: inconclusive; Sm TGR block: -1%

What do the screens show for `Cc1ncc2c(c1CNC(=O)c1cncs1)CCN(C(=O)c1ccc(C(F)(F)F)cc1)C2`?
VACV mCherry inh: -7%; Vaccinia Venus: -1%; FMDV antiviral: -3%

What do the screens show for `CCOC(=O)C1Nc2ccc(Br)cc2C2C=CCC12` (configuration not stated)?
VACV mCherry inh: inactive; Marburg entry inh: -3%[46.1 µM]; Vaccinia Venus: 4%; LASV entry inh: -16%[46.1 µM]; FMDV antiviral: 0%; Sm TGR block: 28µM*

Results for COc1ccc2[nH]cc(C(=O)CCl)c2c1 ?
VACV mCherry inh: -15%[7.34 µM]; Vaccinia Venus: -4%[7.34 µM]; FMDV antiviral: 28µM*; Sm TGR block: 2.8µM*

What do the screens show for `COc1cccc(NC(=O)COC(=O)c2ccccc2C(=O)N2CCN(c3ccccc3)CC2)c1`?
VACV mCherry inh: -10%; Marburg entry inh: inconclusive; Vaccinia Venus: -19%; LASV entry inh: inconclusive; FMDV antiviral: 18µM*; Sm TGR block: -5%

How did O=C(NC1CC(=O)N(c2cccc(F)c2)C1)c1ccc(S(=O)(=O)N2CCCC2)cc1 (configuration not stated) do in these assays?
VACV mCherry inh: -12%; Vaccinia Venus: -15%; LASV entry inh: -4%[46.1 µM]; FMDV antiviral: -24%; Sm TGR block: -5%

How did C/C(=N/NS(=O)(=O)c1ccc(C)cc1C)c1c[nH]c2ccccc12 do in these assays?
VACV mCherry inh: 5µM*; Marburg entry inh: inconclusive; Vaccinia Venus: -24%; LASV entry inh: inconclusive; FMDV antiviral: 5%; Sm TGR block: 3%

What do the screens show for `CCNc1c2c(oc(=O)c1N)CCCC2`?
Marburg entry inh: 5%

Results for CCC1CN(CCNC(=O)c2ccc(C#CC(C)(C)O)cc2)Cc2cc(OC)ccc2O1 (configuration not stated) ?
VACV mCherry inh: -15%; Vaccinia Venus: -8%; FMDV antiviral: 12%

How did Cc1cc(N2C(=O)C=CC2=O)c([N+](=O)[O-])cc1C do in these assays?
VACV mCherry inh: inactive; Marburg entry inh: inconclusive; Vaccinia Venus: -5%; LASV entry inh: -20%; FMDV antiviral: inconclusive; Sm TGR block: 0.71µM*

How did CCOC(=O)c1ccc(NC(=O)CC2C(=O)N(c3cccc(OC)c3)C(=O)N2Cc2cccnc2)cc1 (configuration not stated) do in these assays?
VACV mCherry inh: 10%; Vaccinia Venus: -3%; LASV entry inh: inconclusive; FMDV antiviral: -12%; Sm TGR block: 8%

Results for O=C1C(Cl)=C(N2CCCCC2)C(=O)C(Cl)=C1c1cnc(N2CCCCC2)s1 ?
Marburg entry inh: inconclusive; LASV entry inh: 12µM*; FMDV antiviral: -3%; Sm TGR block: 0.25µM*

What do the screens show for `COc1ccccc1CNC(=O)CSCc1nc(-c2ccc(OC)c(OC)c2)oc1C`?
VACV mCherry inh: -13%; Marburg entry inh: inconclusive; Vaccinia Venus: -11%; LASV entry inh: -12%[46.1 µM]; FMDV antiviral: -22%; Sm TGR block: inconclusive

How did CCc1ccc(Sc2cc(C(=O)NCCCN3CCCC(C)C3)c3ccccc3n2)cc1 (configuration not stated) do in these assays?
VACV mCherry inh: -5%; Vaccinia Venus: -11%; LASV entry inh: inconclusive; FMDV antiviral: 5%; Sm TGR block: -11%

Results for COc1ccc(C(=O)N(C)c2ccccc2C(=O)NCCc2ccccc2)cc1 ?
VACV mCherry inh: -4%; Marburg entry inh: inconclusive; Vaccinia Venus: -10%; LASV entry inh: 4µM*; FMDV antiviral: 14%; Sm TGR block: 7%

Results for Cc1ccc(-c2nc3c(c(SCC(=O)Nc4cccc(C(=O)O)c4)n2)Cc2cccc(C)c2O3)cc1 ?
VACV mCherry inh: -12%; Marburg entry inh: -26%[46.1 µM]; Vaccinia Venus: 1%; LASV entry inh: -7%[46.1 µM]; Sm TGR block: -10%

How did O=C(NN=Cc1c(O)ccc2ccccc12)c1ccncc1 do in these assays?
VACV mCherry inh: 2.5µM*; Marburg entry inh: 3.2µM*; Vaccinia Venus: inconclusive; LASV entry inh: 3.2µM*; FMDV antiviral: 3%

What do the screens show for `COc1ccc(CNC(=O)C2CCN(c3nc4ccc(C)cc4[nH]3)CC2)cc1`?
VACV mCherry inh: -7%[7.34 µM]; Vaccinia Venus: -11%[7.34 µM]; LASV entry inh: 13%[46.1 µM]; FMDV antiviral: -4%; Sm TGR block: 0%

How did Cc1cc(N2C(=O)C(=O)/C(=C(/O)c3ccccc3)[C@H]2c2cccs2)no1 do in these assays?
Marburg entry inh: 21%

Results for Cc1ccc(S(=O)(=O)/N=C2/C=C(C3C(=O)CC(C)(C)CC3=O)C(=O)c3ccccc32)cc1 ?
VACV mCherry inh: inconclusive; Marburg entry inh: inconclusive; Vaccinia Venus: inconclusive; LASV entry inh: -9%; FMDV antiviral: -34%; Sm TGR block: 14µM*

Results for Cc1cccc(-c2nc3c(c(SCC(=O)N4CCOCC4)n2)Cc2c(CO)cnc(C)c2O3)c1 ?
VACV mCherry inh: inactive; Marburg entry inh: inconclusive; Vaccinia Venus: -10%; LASV entry inh: inconclusive; FMDV antiviral: -11%; Sm TGR block: 22µM*

How did CCOC(=O)c1c(C)[nH]c(C(=O)OCc2ccccc2F)c1C do in these assays?
VACV mCherry inh: -14%; Marburg entry inh: inconclusive; Vaccinia Venus: -15%; LASV entry inh: 10µM*; FMDV antiviral: 26%; Sm TGR block: 2%

How did CN(C)c1ccc(CNC(=O)c2ccc(NC(=O)c3nsc4ccccc34)cc2)cc1 do in these assays?
VACV mCherry inh: -5%; Vaccinia Venus: -2%; LASV entry inh: -16%[46.1 µM]; FMDV antiviral: -1%; Sm TGR block: -7%

Results for COc1ccc(C2(CNC(=O)c3ccc(Br)o3)CCOCC2)cc1 ?
Marburg entry inh: 0%; Vaccinia Venus: -1%; LASV entry inh: 3%; FMDV antiviral: -14%; Sm TGR block: 3%

What do the screens show for `COc1cc(OC)c(-c2nn3c(-c4ccco4)nnc3s2)cc1OC`?
VACV mCherry inh: 11µM*; Marburg entry inh: -18%; Vaccinia Venus: inconclusive; LASV entry inh: inconclusive; FMDV antiviral: -5%; Sm TGR block: 11µM*

How did O=C(NCc1cccnc1)c1ccc2c(c1)C(=O)N(Cc1ccccc1)C2=O do in these assays?
VACV mCherry inh: -11%; Marburg entry inh: inconclusive; Vaccinia Venus: -13%; LASV entry inh: 6%; FMDV antiviral: inconclusive; Sm TGR block: 7%

Source: PubChem BioAssay
